Out of some 310,000 compounds screened, about 2,200 (0.71%) showed an effect of 50% or more. The effect is printed as a negative number. Many of the other results were omitted from the sample, so strong results are more common in it than they were.
Molecular target: human ether-à-go-go-related gene (hERG) potassium channel (human, UniProt Q12809)
Experiment: primary screen, population patch clamp on CHO cells stably expressing hERG; higher = less effect of the substance

Chain of human ether-à-go-go-related gene (hERG) potassium channel (Q12809 whole entry, looked up): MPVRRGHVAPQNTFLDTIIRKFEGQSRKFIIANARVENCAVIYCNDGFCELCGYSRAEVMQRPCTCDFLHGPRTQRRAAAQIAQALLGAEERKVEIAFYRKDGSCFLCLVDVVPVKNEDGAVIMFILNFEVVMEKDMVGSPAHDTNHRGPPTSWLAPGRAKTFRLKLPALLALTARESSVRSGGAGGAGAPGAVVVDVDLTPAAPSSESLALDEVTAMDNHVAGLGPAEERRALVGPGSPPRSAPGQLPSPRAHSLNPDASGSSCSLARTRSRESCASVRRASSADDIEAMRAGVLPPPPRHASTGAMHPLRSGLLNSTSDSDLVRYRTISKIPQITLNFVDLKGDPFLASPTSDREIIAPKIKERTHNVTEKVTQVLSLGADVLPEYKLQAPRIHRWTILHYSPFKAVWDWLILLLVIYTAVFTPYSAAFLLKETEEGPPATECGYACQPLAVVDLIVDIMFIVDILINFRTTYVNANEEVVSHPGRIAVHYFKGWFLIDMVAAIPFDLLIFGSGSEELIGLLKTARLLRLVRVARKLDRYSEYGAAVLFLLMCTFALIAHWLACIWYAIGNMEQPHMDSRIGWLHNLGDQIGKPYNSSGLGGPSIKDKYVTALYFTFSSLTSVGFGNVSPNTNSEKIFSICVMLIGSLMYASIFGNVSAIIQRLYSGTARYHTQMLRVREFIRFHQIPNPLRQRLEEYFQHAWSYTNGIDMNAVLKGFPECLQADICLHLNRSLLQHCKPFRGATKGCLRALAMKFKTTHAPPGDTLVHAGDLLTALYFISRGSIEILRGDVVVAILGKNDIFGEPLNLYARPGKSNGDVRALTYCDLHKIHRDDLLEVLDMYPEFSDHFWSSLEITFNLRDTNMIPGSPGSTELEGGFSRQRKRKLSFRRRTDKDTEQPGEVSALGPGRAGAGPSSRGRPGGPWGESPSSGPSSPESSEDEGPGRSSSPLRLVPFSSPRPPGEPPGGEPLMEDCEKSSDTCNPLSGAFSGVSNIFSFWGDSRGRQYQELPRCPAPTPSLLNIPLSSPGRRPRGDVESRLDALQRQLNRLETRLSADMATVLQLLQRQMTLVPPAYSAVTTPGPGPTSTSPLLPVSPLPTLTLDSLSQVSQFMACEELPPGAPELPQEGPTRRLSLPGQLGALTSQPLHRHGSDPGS

Compound	hERG current change (%, negative = inhibition) at 1uM
CCN(CC(=O)Nc1c(F)cccc1F)C(=O)c1ccc2ncsc2c1	12.3%
O=C(Cc1csc(-c2ccccc2)n1)NCc1ccc(F)cc1	4.14%
COc1ccc(CN2CCC(C(=O)c3ccc(F)cc3)CC2)cc1	-81%
CCCN(CCC)CC(O)COc1ccccc1C(=O)Nc1ccccc1.Cl (stereo not shown)	-35.8%
COc1ccc(CCN2CCCC(CN(C)C(=O)c3ccoc3C)C2)cc1 (stereo not shown)	18.4%
O=C(CN(Cc1ccc(Br)cc1)S(=O)(=O)c1ccccc1)NCC1CCCO1 (stereo not shown)	11.8%
Cn1c(=O)[nH]c(=O)c2c1nc(SCCO)n2CCCc1ccccc1	5.4%
CC1CN(C)C(C)C/C1=N\Oc1ccc([N+](=O)[O-])cc1.Cl (stereo not shown)	-84.5%
O=C(Nc1ccnn1C1CCN(CCCc2ccccc2)CC1)c1ccccc1Cl	-87.3%
O=C(c1ccc(Cl)cc1)C1CCCN(C2CCSCC2)C1 (stereo not shown)	-63.4%
CCOc1ccc2nc(N3CCC(C(=O)N4CCC5(CC4)OCCO5)CC3)sc2c1	6.77%
COc1ccccc1C(=O)Nc1ccnn1C1CCN(Cc2ccc3nonc3c2)CC1	-61.8%
O=C(CSc1nc2c(sc3ccccc32)c(=O)n1CCc1ccccc1)NCc1ccco1	2.54%
OC[C@H]1O[C@@H](Oc2ccc3cc(Br)ccc3c2)[C@H](O)[C@@H](O)[C@H]1O	4.75%
O=C(NC1CCCCC1)C1CCN(c2nnnn2-c2ccccc2)CC1	3.39%
O=C1CC2(CCN(C(=O)c3c(F)cccc3Cl)CC2)Oc2ccccc21	-4.7%
Cc1ccc(NC(=O)c2cc(NC(=O)C3CC=CCC3C(=O)O)ccc2N2CCOCC2)cc1Cl (stereo not shown)	5.76%
COc1ccccc1N1CCN(CCN(C(=O)c2ccc(F)cc2)c2ccccn2)CC1.Cl	-57.8%
O=[N+]([O-])c1ccccc1NC1CCN(Cc2ccccc2)CC1	-26.7%
O=C(OCc1nnc(-c2ccc(Br)cc2)o1)c1ccco1	-3.17%
CCCn1c(C)cc(/C=C(\C#N)C(=O)OCC(=O)N(C)c2c(N)n(Cc3ccccc3)c(=O)[nH]c2=O)c1C	11%
O=C(CNC(=O)c1ccccc1O)N/N=C/c1ccccn1	4.2%

Compound	hERG current change (%, negative = inhibition) at 1uM
CCOC(=O)c1c(CN(CC)CC)oc2ccc(OC)cc12	-25.8%
COc1cc(C(CCN2CCCC2)c2c(OC)cc(OC)c3ccc(=O)oc23)cc(OC)c1OC (stereo not shown)	-26.2%
COC(=O)C1=C(C)NC(=O)C1(Nc1nccs1)C(F)(F)F (stereo not shown)	8.37%
Cl.ClCCN1CCN(c2ccnc3cc(Cl)ccc23)CC1	7.03%
COc1cc(C(C)=O)ccc1OCCN1CCC(Cc2ccccc2)CC1.O=C(O)C(=O)O	-93.3%
COc1ccccc1CN1CCC(n2nccc2NC(=O)CCc2ccccc2)CC1	7.89%
COc1ccc(N2CCN(C(=O)c3ccc(F)cc3)CC2)c([N+](=O)[O-])c1	-38.3%
COC(=O)C1=CNC=C(C(=O)OC)C1c1cccc(OC)c1	9.02%
c1ccc2[nH]c(NCCCN3CCOCC3)nc2c1	14.6%
O=C(NC1(C(F)(F)F)NC(=O)N(Cc2ccco2)C1=O)c1cccs1 (stereo not shown)	19.2%
CCC1CCCCN1CCCCOc1cccc(Cl)c1.O=C(O)C(=O)O (stereo not shown)	-55.6%
CC(C)(C)OC(=O)N1CCC(c2cc(-c3cccs3)n[nH]2)CC1	4.89%
COc1ccc(-c2cc(C)no2)cc1S(=O)(=O)Nc1cccc(C)c1	15.5%
CCOc1ccc(CN2CCN(C(=O)c3ccccc3)CC2)cc1	-1.03%
COc1ccc(NC(=S)Nc2ccc(OC)cc2OC)c(OC)c1	17.8%
O=C(NCC(=O)N(c1ccccc1)C(C(=O)NCC1CCCO1)c1ccccc1)c1ccco1 (stereo not shown)	13.9%
COC(=O)c1cc(NC(=O)CSc2nnc(N)s2)ccc1Cl	13.6%
CCN(CC)CC(=O)NN=C(c1ccccc1)c1ccccc1	-78.2%
Cc1nc2c(ccc3nc(NC(=O)c4ccc5c(c4)OCCO5)sc32)s1	-86.6%
COc1ccc(-c2[nH]n(-c3ccc([N+](=O)[O-])cc3)c(=O)c2C=NCCN2CCNCC2)cc1	2.86%
O=C(c1cc2nc(-c3ccco3)cc(C(F)(F)F)n2n1)N1CCCc2ccccc21	16.9%
O=C(CCC(=O)N1CCOc2ccc(Cl)cc21)NCCCN1CCC(Cc2ccccc2)CC1	-64.7%

Compound	hERG current change (%, negative = inhibition) at 1uM
CCN1CCN(c2c(C(=O)c3ccc(OC)cc3)cnc3ccccc23)CC1	-67.9%
Cl.OCCCN1CCN(CCCOc2ccccc2-c2ccccc2)CC1	-57.7%
Cc1ccc(Cn2c(=N)n(CC(O)COc3ccccc3)c3ccccc32)cc1.Cl (stereo not shown)	-36.1%
Cc1cccc(N2CCN(Cc3nc(-c4cccc(Cl)c4)oc3C)CC2)n1	-7.13%
O=C(Nc1ccc(F)c(Cl)c1)Nn1cnnc1	0.762%
Cc1cc(=O)oc2cc(OC(C)C(=O)NC3CCN(Cc4ccccc4)CC3)ccc12 (stereo not shown)	-52.6%
O=C(/C=C/c1ccc(F)cc1)Nc1cc(S(=O)(=O)N2CCOCC2)ccc1N1CCCC1	-60.3%
O=C(NCCN1CCN(C(=O)c2cccs2)CC1)C(=O)Nc1ccc(Br)cc1	-44.8%
O=C(N/C(=C/c1cccs1)C(=O)N1CCOCC1)c1ccco1	9.85%
COc1ccc(C(=O)Nc2nc(N3C(=O)c4ccccc4C3=O)n(-c3ccccc3)n2)cc1	3.14%
CC(C)(C)OC(=O)N1CCC(C(N)=O)CC1	5.04%
O=C(COc1ccccc1)Nc1c(C(=O)N2CCC(N3CCCCC3)CC2)oc2ccccc12	-9.1%
Cc1ccc(S(=O)(=O)N2CCOCC2)cc1NC(=O)COC(=O)CNC(=O)c1ccc(C(C)(C)C)cc1	20.2%
COc1cc(C(=O)N/N=C/c2ccc(OC)c(CN3CCN(c4ccc(F)cc4)CC3)c2)ccc1O	-52.4%
COc1ccc(CC2(CO)CCN(Cc3cnn(-c4ccccc4OC)c3)CC2)cc1	-48.4%
COc1cc(OC)c(NC(=O)c2cncn2-c2ccc(F)cc2)cc1Cl	5.23%
CCOC(=O)c1sc2nc(C)nc(NCc3cccnc3)c2c1C	10.8%
COC(=O)c1sc(NC(=O)c2cc(-c3ccccc3)nc3ccccc23)c(C#N)c1C	-6.75%
CC1CC(C)CN(CCCCOc2ccc([N+](=O)[O-])cc2)C1.O=C(O)C(=O)O (stereo not shown)	-80.3%
CCOc1ccccc1N1CCN(C(=O)c2cccc(S(=O)(=O)N3CCOCC3)c2)CC1	10.8%
COc1ccc(Cl)cc1NC(=O)NN1CCN(C)CC1	-7.68%
CCN1/C(=C/C=C/C=C/C=C/c2sc3ccccc3[n+]2CC)Sc2ccccc21.[I-]	7.57%

Compound	hERG current change (%, negative = inhibition) at 1uM
NC(=O)c1ccc(NC(=O)c2cc(S(=O)(=O)N3CCCCC3)ccc2N2CCOCC2)cc1	13.4%
CCOC(=O)C1CCCN(C(=O)CC(c2ccccc2)c2ccccc2)C1 (stereo not shown)	-2.54%
CCOC(=O)C1(Cc2cccc(F)c2)CCN(Cc2cnn(CC)c2)CC1	-4.74%
COc1ccc(C(=O)Nc2ccnn2C2CCN(Cc3ccc4nonc4c3)CC2)cc1	-0.334%
O=C(N/N=C/c1ccc(Cl)s1)C(O)c1ccccc1 (stereo not shown)	16.4%
Cn1c(SCC(=O)N/N=C/C=C\c2ccco2)nc2ccccc21	-13.7%
Cc1cc(C)n2c(SC(C)C(=O)NC3(C#N)CCCCC3)nnc2n1 (stereo not shown)	11.7%
COc1ccc(C)cc1NC(=O)CN1CCN(C/C=C/c2ccccc2)CC1	-45.2%
COc1ccc(OC)c(/C=N/NC(=O)C(=O)N2CCCC2)c1	1.25%
N=c1c(C(=O)NCc2ccc(F)cc2)cc2c(=O)n3ccccc3nc2n1CCCN1CCOCC1	-91.8%
COc1cc(NC(=O)C(C)Oc2ccccc2)c(OC)cc1NC(=O)c1ccccc1 (stereo not shown)	13.2%
Cc1csc2nc(NC(=O)c3ccccc3)sc(=O)c12	8.93%
O=C(NCCc1ccc(Cl)cc1)c1cccnc1	9.38%
Cc1cccn2c(=O)c3cc(C(=O)NC(C)c4ccccc4)c(=N)n(CCCn4ccnc4)c3nc12 (stereo not shown)	-10.8%
CC(C)c1nc2sc3c(c2c(=O)o1)CCCC3	9.49%
COc1ccc(-c2nsc(SCC(=O)Nc3ccc4c(c3)OCO4)n2)cc1	15%
COc1ccc(-n2c(SCC(=O)NCc3cccs3)nc3[nH]ncc3c2=O)cc1	-7.44%
CNC(=O)NC(=O)C(C)N1CCN(C/C=C/c2ccccc2)CC1 (stereo not shown)	-32.1%
O=C1c2ccccc2-c2nc3ncnn3c(-c3ccccc3Cl)c21	5.18%

Reference: publication PMC4336329 (PLoS ONE, 2015)
